Source: PubChem BioAssay
CYP2C9 inh: blockers of cytochrome P450 2C9 activity – biochemical, luminescence, ADME assay, primary screen; AID 777, 2007; CYP2C9 Supersomes, luciferin-H conversion; 20% of 96,000 active; inhibition, % at 5 µM;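 active means blocking of liver enzyme CYP2C9 beyond about 50% at 5 µM, limit read from the data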
Target sequence (P11712 whole entry, looked up): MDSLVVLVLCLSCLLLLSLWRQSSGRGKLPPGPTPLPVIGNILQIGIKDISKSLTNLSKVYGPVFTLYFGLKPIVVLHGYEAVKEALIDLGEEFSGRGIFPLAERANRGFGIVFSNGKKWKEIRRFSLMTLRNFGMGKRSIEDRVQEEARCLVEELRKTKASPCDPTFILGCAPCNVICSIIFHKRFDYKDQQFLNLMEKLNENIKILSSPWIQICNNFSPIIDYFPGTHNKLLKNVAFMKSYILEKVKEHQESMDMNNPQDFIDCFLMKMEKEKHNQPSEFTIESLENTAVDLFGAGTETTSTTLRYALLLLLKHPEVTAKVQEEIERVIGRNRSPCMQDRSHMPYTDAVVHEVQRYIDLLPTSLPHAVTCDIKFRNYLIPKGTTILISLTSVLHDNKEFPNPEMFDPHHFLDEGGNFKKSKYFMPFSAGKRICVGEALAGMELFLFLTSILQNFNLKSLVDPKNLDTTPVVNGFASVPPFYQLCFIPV
CYP2C9 activ: human CYP2C9 activators, primary screen, biochemical, luminescence. Cytochrome P450 2C9 (Homo sapiens), P11712. recombinant CYP2C9, luciferin-H conversion; active compounds read high; factor 1 = untreated enzyme, 0 = blocked. activation factor at 5 µM. 1.4% of 96,000 active;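 active means activation factor of 2 or more for CYP2C9 at a 5 µM dose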
CYP2C19 inhib: blockers of cytochrome P450 2C19 activity – biochemical, luminescence, ADME assay, primary screen | P33261 | CYP2C19 Supersomes, luciferin-H EGE luminescence, 30 min | inhibition, % at 5 µM | 21% of 96,000 active | AID 778, 2007;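 active means CYP2C19 inhibition above a set limit at 5 µM in the primary screen, cut at about 50% in these data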
PLAP activator: PLAP enzyme activators, biochemical, luminescence, HTS. Alkaline phosphatase, placental type (Homo sapiens), P05187. purified PLAP enzyme, luminescent substrate read-out; active compounds read high. activation fold at 20 µM. 1.2% of 96,000 active. AID 696, 2007; in the data active means activation fold above about 2
CYP2C19 activ: human CYP2C19 activators, primary screen, biochemical, luminescence; Cytochrome P450 2C19 (Homo sapiens), P33261; recombinant CYP2C19, luciferin-H EGE luminescence; active compounds read high; 0 = fully inhibited enzyme, 1 = untreated enzyme; activation factor at 5 µM; 96,000 tested, under 10 active;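 active means activation factor of at least 2 at 5 µM in the primary screen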
Of the large screens only hits and unclear results are named; the others gave an inactive call. Shown are actives, neighbours in structure and some others; about 31% of the full set was active somewhere.

CCc1ccc2[nH]c(=O)c(CN(CCCN3CCOCC3)C(=O)Nc3ccc(F)cc3)cc2c1	CYP2C19 inhib 55
N#CCSc1nc2c(cc1C#N)CCCCCC2	none
Cc1nc(NCC2CCCO2)nc2c1C(=O)CC(C)(C)C2 (stereo not drawn)	none
COc1cc(NC(=O)C2CCCC2)c(OC)cc1Cl	CYP2C19 inhib 65
CCc1ccc(NCc2nc3ccccc3c(=O)[nH]2)cc1	none
COc1cc2c(cc1OC)CN(S(=O)(=O)c1ccc3c(c1)OCCO3)CC2	CYP2C19 inhib 95
COc1ccc2[nH]c(=O)c(CN(C)C(=O)c3ccncc3)cc2c1	CYP2C9 inh 60, CYP2C19 inhib 92
Cc1ccc(SCc2nc(-c3ccccc3)no2)cc1	CYP2C9 inh 51.2, CYP2C19 inhib 85.6
Cc1sc2nc(SCC(=O)c3cc(C)n(CC4CCCO4)c3C)n(C(C)C)c(=O)c2c1C (stereo not drawn)	CYP2C9 inh 88, CYP2C19 inhib 82
CCCN(Cc1cc2cc(C)ccc2[nH]c1=O)C(=O)c1cccc(OC)c1	CYP2C9 inh 58, CYP2C19 inhib 64
COc1cc2c(cc1OC)C(c1ccccc1)N(C(=O)CCl)CC2 (stereo not drawn)	none
CSc1nnc(-c2sc3cc(C(F)(F)F)cnc3c2-c2ccccc2)n1C	CYP2C9 inh 71, PLAP activator 2
Cc1cc2c(c(SCC(=O)NCCc3ccccc3)n1)C(=O)OC2	none
COc1ccc(/C=N\NC(=O)CCN2CCN(c3ccccc3)CC2)cc1OC	none
Fc1ccc(Nc2nc(N3CCOCC3)c3ccccc3n2)cc1	CYP2C9 inh 74.2, CYP2C19 inhib 75.9
CN(C)C(=O)N1CCC(C(=O)NCc2ccccc2Cl)CC1	none
O=C(Nc1cccc2ccccc12)/C(Cl)=C/c1ccccc1	CYP2C9 activ 3
C=CCSc1n[nH]c(-c2ccccc2)n1	none
COC(=O)C(Cc1ccc(O)cc1)NC(=O)C(C)Oc1ccccc1 (stereo not drawn)	CYP2C9 inh 57.9, CYP2C19 inhib 94.2
O=C(c1csc2c1CCCC2)N1CCN(c2ccccc2)CC1	CYP2C9 activ 2
C=C(C)Cn1c(C2CC(=O)N(Cc3ccccc3)C2)nc2ccccc21 (stereo not drawn)	CYP2C9 inh 71, CYP2C19 inhib 55
CC(C)NC(=O)CSc1nc(Cc2cccs2)nc2ccccc12	none
Cc1ccc(C)c(NC(=S)NC(NC(=O)/C=C/c2ccccc2)C(Cl)(Cl)Cl)c1 (stereo not drawn)	none
NNC(=O)Cn1c(SCc2ccccc2)nc2ccccc21	CYP2C19 inhib 96
COc1ccc(Cl)cc1S(=O)(=O)N1CCN(c2ccc(F)cc2)CC1	CYP2C9 activ 3.2, CYP2C19 inhib 98
CCCN(CCC)C(=O)c1cc(-c2ccc3c(c2)OCO3)nc2ccccc12	CYP2C9 inh 100, CYP2C19 inhib 97
CN(CCNC(=O)C1CC(=O)N(c2ccc(F)c(Cl)c2)C1)Cc1ccccc1 (stereo not drawn)	none
CCOCCCNC(=O)C1CCC(=O)N1CCc1ccccc1 (stereo not drawn)	none
COc1ccc(-c2cc(=O)c3ccccc3s2)cc1	CYP2C9 inh 64
O=C(O)c1cccc(NC(=O)C2CC(=O)N(Cc3ccccc3)C2)c1 (stereo not drawn)	none
Cc1c(C(=O)NCc2ccc3c(c2)OCO3)oc2ccc(S(=O)(=O)N3CCCCCC3)cc12	CYP2C9 inh 68
CCOC(=O)C1CCN(S(=O)(=O)c2cccc(-c3cn4cccc(C)c4n3)c2)CC1	CYP2C9 inh 64, CYP2C19 inhib 53
Cc1cc(NS(=O)(=O)Cc2ccccc2)cc(C)c1OCC(=O)N1CCOCC1	none
O=C(c1cccc(F)c1)N1CCN(C(=O)c2cc(-c3ccc(Cl)cc3Cl)on2)CC1	CYP2C19 inhib 80
CCN(CC)C(c1ccc(F)cc1)c1nnnn1CC1CCCO1 (stereo not drawn)	none
N#CC12CCCCC1CC1CCCCC1(C#N)N2Cc1cccnc1 (stereo not drawn)	none
CCn1c(-c2ccccc2)ccc(C#N)c1=O	none
Cc1cc(C)n2nc(C(=O)Nc3ccc4c(c3)OCO4)nc2n1	none
Cc1ccc(NC(=O)C2(S(=O)(=O)c3ccc(C)cc3)CC2)cc1	none
Cc1cccc(C)c1OCC(O)Cn1c2ccccc2c2ccccc21 (stereo not drawn)	CYP2C9 inh 75
CCOC(=O)c1[nH]c2c(c1C)C(=O)CC(c1ccco1)C2 (stereo not drawn)	CYP2C9 inh 59.8
COCc1[nH]nc2c1C(c1ccsc1)C(C#N)=C(N)O2 (stereo not drawn)	none
